Experimental data taken from PubChem BioAssay (EPA / NIEHS).
Records with an inconclusive call do not appear. The source made the active and inactive calls. Rule for the calls, unless noted: active = hit-call score of the fitted dose curve at least 0.9, where 1 is the maximum; inactive = score below 0.9.

Molecular target: Retinoic acid receptor RXR-alpha (Homo sapiens) (UniProt P19793)
Sequence (P19793 whole entry, looked up): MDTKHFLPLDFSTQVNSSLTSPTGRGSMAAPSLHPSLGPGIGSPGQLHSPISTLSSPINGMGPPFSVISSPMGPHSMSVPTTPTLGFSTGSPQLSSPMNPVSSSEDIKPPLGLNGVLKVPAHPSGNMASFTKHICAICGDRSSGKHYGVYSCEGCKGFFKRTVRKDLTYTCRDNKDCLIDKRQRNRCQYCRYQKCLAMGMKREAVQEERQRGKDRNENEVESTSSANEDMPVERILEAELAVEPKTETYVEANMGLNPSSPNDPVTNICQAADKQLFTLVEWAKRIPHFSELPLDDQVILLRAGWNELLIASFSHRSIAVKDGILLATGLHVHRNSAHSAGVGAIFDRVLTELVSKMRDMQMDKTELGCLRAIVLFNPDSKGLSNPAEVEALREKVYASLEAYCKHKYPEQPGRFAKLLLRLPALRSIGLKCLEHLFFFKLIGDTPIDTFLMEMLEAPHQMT
Assay: TOX21_TR_RXR_BLA_Agonist_Followup_ratio: Tox21 Thyroid Hormone Receptor beta Retinoid X Receptor alpha (RXRa) Agonism Beta-lactamase (BLA) Follow-Up Assay, Ratio (AID 2283968; active = hit-call score of the fitted dose curve at least 0.9, where 1 is the maximum)
Excerpt: GeneBLAzer RXRa-UAS-bla HEK293T assay (RXRa-bla) (ThermoFisherScientific Catalog No. K1697) was run in qHTS 1536 well format as a secondary assay for specificity of response in the TOX21_TR_GH3_LUC_Agonist assay.TOX21_TR_RXR_BLA_Agonist_Followup_ratio is an assay readout measuring reporter gene via receptor activity and designed using inducible reporter (beta lactamase induction) detected with GAL4 b-lactamase reporter gene. The signal is derived from the ratio of cleaved (ch2) to uncleaved (ch1) reporter gene substrate used as the measure of target activity.Data from the assay component TOX21_TR_RXR_BLA_Agonist_Followup_ratio was analyzed into 1 assay endpoint. This assay endpoint, TOX21_TR_RXR_BLA_Agonist_Followup_ratio, was analyzed in the positive analysis fitting direction relative to DMSO as the negative control and baseline of activity. Using a type of inducible reporter, gain-of-signal activity can be used to understand changes in the reporter gene as they relate to the gene RXRA. Furthermore, this assay endpoint can be referred to as a primary readout, because this assay has produced multiple assay endpoints and this ratio serves a reporter gene function to understand target activity. To generalize the intended target to other relatable targets, this assay endpoint is annotated to the nuclear receptor intended target family, where subfamily is non-steroidal.
After5-h incubation at 37C/5% CO2 for cell attachment, 23 nL of follow-up compounds dissolved in DMSO, 11 concentrations in triplicate, and the positive control (9-cis retinoic acid) were transferred to the assay plates using a Pintool station. The assay plates were incubated at 37C/5% CO2 for 16h. One microliter of LiveBLAzer FRET-B/GCCF4-AM substrate (Life Technologies) was added to each well using an FRD. After 2-h incubation at room temperature, the fluorescence intensity was measured using an Envision plate reader (Perkin Elmer). Data were expressed as the ratio of 460:530 nm.
For `COC(=O)c1ccc(I)cc1S(=O)(=O)NC(=O)Nc1nc(C)nc(OC)n1`, the outcome was “inactive”.
For `CCNc1nc(N)nc(Cl)n1`, the outcome was “inactive”.
For `CCCN(CCC)C(=O)SCC`, the outcome was “inactive”.

System: not listed separately
Assay: CCTE_Harrill_HTTr_Viability_DMEM_6hr: (Pilot) CCTE's 6-hour Cell Viability Assessment for the High-Throughput Transcriptomics (HTTr) Platform, in MCF-7 cells cultured in DMEM + 10% fetal bovine serum, Harrill Lab (AID 2283973)
Summary of the method: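 Propidium iodide uptake imaged by high-content analysis after six hours of chemical treatment in an eight-concentration series. Cells: MCF-7 grown in DMEM with 10% fetal bovine serum; DMSO as baseline.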
With `CC(C)CCCCCCc1ccc(O)cc1` the outcome was “inactive”.
With `S=C([S-])NCCNC(=S)[S-].[Mn+2]` the outcome was “inactive”.
With `C[C@]12CC[C@@H]3c4ccc(O)cc4C[C@@H](CCCCCCCCCS(=O)CCCC(F)(F)C(F)(F)F)[C@H]3[C@@H]1CC[C@@H]2O` (stereo not given in full) the outcome was “inactive”.
For `CC(C)(c1ccc(O)cc1)c1ccc(O)cc1`, the outcome was “inactive”.
In the case of `C=CCOC(Cn1ccnc1)c1ccc(Cl)cc1Cl` (stereo not given), the outcome was “inactive”.
With `N[C@@H](Cc1cc(I)c(Oc2ccc(O)c(I)c2)c(I)c1)C(=O)O` the outcome was “inactive”.
With `Cc1nn(C)c(Oc2ccccc2)c1C=NOCc1ccc(C(=O)OC(C)(C)C)cc1` the outcome was “inactive”.

System: not listed separately
Assay: CCTE_Harrill_HTTr_Viability_DMEM_12hr: (Pilot) CCTE's 12-hour Cell Viability Assessment for the High-Throughput Transcriptomics (HTTr) Platform, in MCF-7 cells cultured in DMEM + 10% fetal bovine serum, Harrill Lab (AID 2283974)
Summary of the method: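 Propidium iodide dye exclusion imaged by high-content microscopy after 12 h chemical exposure (eight concentrations) of MCF-7 cells grown in DMEM plus 10% FBS; values fitted in both directions relative to DMSO.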
For `CC(C)CCCCCCc1ccc(O)cc1`, the AC50 was 55.5 µM (active).
In the case of `S=C([S-])NCCNC(=S)[S-].[Mn+2]`, the outcome was “inactive”.
For `C[C@]12CC[C@@H]3c4ccc(O)cc4C[C@@H](CCCCCCCCCS(=O)CCCC(F)(F)C(F)(F)F)[C@H]3[C@@H]1CC[C@@H]2O` (stereo not given in full), the outcome was “inactive”.
With `CC(C)(c1ccc(O)cc1)c1ccc(O)cc1` the outcome was “inactive”.
For `C=CCOC(Cn1ccnc1)c1ccc(Cl)cc1Cl` (stereo not given), the outcome was “inactive”.
With `N[C@@H](Cc1cc(I)c(Oc2ccc(O)c(I)c2)c(I)c1)C(=O)O` the outcome was “inactive”.
For `Cc1nn(C)c(Oc2ccccc2)c1C=NOCc1ccc(C(=O)OC(C)(C)C)cc1`, the outcome was “inactive”.

System: not listed separately
Assay: CCTE_Harrill_HTTr_Viability_DMEM_24hr: (Pilot) CCTE's 24-hour Cell Viability Assessment for the High-Throughput Transcriptomics (HTTr) Platform, in MCF-7 cells cultured in DMEM + 10% fetal bovine serum, Harrill Lab (AID 2283975)
Summary of the method: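 Pilot study: propidium iodide dye exclusion, imaged by high content microscopy, after 24 h compound exposure (eight concentrations) in MCF-7 cultured in DMEM + 10% fetal bovine serum; DMSO served as negative control and baseline.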
With `CC(C)CCCCCCc1ccc(O)cc1` the AC50 was 69.4 µM (active).
In the case of `S=C([S-])NCCNC(=S)[S-].[Mn+2]`, the outcome was “inactive”.
With `C[C@]12CC[C@@H]3c4ccc(O)cc4C[C@@H](CCCCCCCCCS(=O)CCCC(F)(F)C(F)(F)F)[C@H]3[C@@H]1CC[C@@H]2O` (stereo not given in full) the outcome was “inactive”.
In the case of `CC(C)(c1ccc(O)cc1)c1ccc(O)cc1`, the outcome was “inactive”.
In the case of `C=CCOC(Cn1ccnc1)c1ccc(Cl)cc1Cl` (stereo not given), the outcome was “inactive”.
In the case of `N[C@@H](Cc1cc(I)c(Oc2ccc(O)c(I)c2)c(I)c1)C(=O)O`, the outcome was “inactive”.
With `Cc1nn(C)c(Oc2ccccc2)c1C=NOCc1ccc(C(=O)OC(C)(C)C)cc1` the outcome was “inactive”.

System: not listed separately
Assay: CCTE_Harrill_HTTr_Viability_PRF_DMEM_6hr: (Pilot) CCTE's 6-hour Cell Viability Assessment for the High-Throughput Transcriptomics (HTTr) Platform, in MCF-7 cells cultured phenol red-free DMEM + 10% charcoal-stripped fetal bovine serum, Harrill Lab (AID 2283976)
Summary of the method: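 Membrane integrity by high-content imaging of propidium iodide uptake, six hours after dosing with eight concentrations. Cells: MCF-7 grown in phenol red-free DMEM plus 10% charcoal-stripped serum; DMSO serves as baseline for bidirectional fits.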
For `CC(C)CCCCCCc1ccc(O)cc1`, the AC50 was 55.7 µM (active).
For `S=C([S-])NCCNC(=S)[S-].[Mn+2]`, the outcome was “inactive”.
In the case of `C[C@]12CC[C@@H]3c4ccc(O)cc4C[C@@H](CCCCCCCCCS(=O)CCCC(F)(F)C(F)(F)F)[C@H]3[C@@H]1CC[C@@H]2O` (stereo not given in full), the outcome was “inactive”.
In the case of `CC(C)(c1ccc(O)cc1)c1ccc(O)cc1`, the outcome was “inactive”.
With `C=CCOC(Cn1ccnc1)c1ccc(Cl)cc1Cl` (stereo not given) the outcome was “inactive”.
With `N[C@@H](Cc1cc(I)c(Oc2ccc(O)c(I)c2)c(I)c1)C(=O)O` the outcome was “inactive”.
For `Cc1nn(C)c(Oc2ccccc2)c1C=NOCc1ccc(C(=O)OC(C)(C)C)cc1`, the outcome was “inactive”.

System: not listed separately
Assay: CCTE_Harrill_HTTr_Viability_PRF_DMEM_12hr: (Pilot) CCTE's 12-hour Cell Viability Assessment for the High-Throughput Transcriptomics (HTTr) Platform, in MCF-7 cells cultured in phenol red-free DMEM + 10% charcoal-stripped fetal bovine serum, Harrill Lab (AID 2283977)
Summary of the method: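 Membrane integrity was scored via propidium iodide dye exclusion imaging, fitted in both directions relative to DMSO. Compounds ran as eight-point dilutions for 12 hours on MCF-7 grown in phenol red-free DMEM plus 10% charcoal-stripped serum.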
In the case of `CC(C)CCCCCCc1ccc(O)cc1`, the AC50 was 69.2 µM (active).
With `S=C([S-])NCCNC(=S)[S-].[Mn+2]` the outcome was “inactive”.
For `C[C@]12CC[C@@H]3c4ccc(O)cc4C[C@@H](CCCCCCCCCS(=O)CCCC(F)(F)C(F)(F)F)[C@H]3[C@@H]1CC[C@@H]2O` (stereo not given in full), the outcome was “inactive”.
With `CC(C)(c1ccc(O)cc1)c1ccc(O)cc1` the outcome was “inactive”.
In the case of `C=CCOC(Cn1ccnc1)c1ccc(Cl)cc1Cl` (stereo not given), the outcome was “inactive”.
In the case of `N[C@@H](Cc1cc(I)c(Oc2ccc(O)c(I)c2)c(I)c1)C(=O)O`, the outcome was “inactive”.
In the case of `Cc1nn(C)c(Oc2ccccc2)c1C=NOCc1ccc(C(=O)OC(C)(C)C)cc1`, the outcome was “inactive”.

System: not listed separately
Assay: TOX21_TR_RXR_BLA_Antagonist_Followup_viability: Viability Assessment in the Tox21 Thyroid Hormone Receptor beta Retinoid X Receptor alpha (RXRa) Antagonism Beta-lactamase (BLA) Follow-Up Assay (AID 2283979; active = hit-call score of the fitted dose curve at least 0.9, where 1 is the maximum)
Summary of the method: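 RXRa-UAS-bla HEK293T cells seeded 2,500/well in phenol red-free DMEM with 2% charcoal-stripped FBS, attached 5 h, then exposed to compounds at 11 concentrations in triplicate for 16 h at 37C/5% CO2. Viability read by CellTiter-Glo ATP luminescence; bidirectional fit versus DMSO.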
With `C[C@]12CC[C@@H]3c4ccc(O)cc4C[C@@H](CCCCCCCCCS(=O)CCCC(F)(F)C(F)(F)F)[C@H]3[C@@H]1CC[C@@H]2O` (stereo not given in full) the outcome was “inactive”.
With `CC(=O)[C@H]1CC[C@H]2[C@@H]3CCC4=CC(=O)CC[C@]4(C)[C@H]3CC[C@]12C` the outcome was “inactive”.
In the case of `C[C@]12C[C@H](O)[C@H]3[C@@H](CCC4=CC(=O)CC[C@@]43C)[C@@H]1CC[C@@H]2C(=O)CO`, the outcome was “inactive”.

System: not listed separately
Assay: CCTE_Harrill_HTTr_Viability_PRF_DMEM_24hr: (Pilot) CCTE's 24-hour Cell Viability Assessment for the High-Throughput Transcriptomics (HTTr) Platform, in MCF-7 cells cultured in phenol red-free DMEM + 10% charcoal-stripped fetal bovine serum, Harrill Lab (AID 2283980)
Excerpt: This is a cell-based assay that evaluates cell viability using high content imaging to evaluate membrane integrity using propidium iodide dye exclusion in a 384 well format.One of seven assay components measured from the CCTE_Harrill_HTTr_Viability assay. This was part of a pilot experiment. This is a cell-based assay that evaluates cell viability in MCF-7 cells cultured in phenol red-free DMEM + 10% charcoal-stripped fetal bovine serum. High content imaging is used to evaluate membrane integrity using propidium iodide dye exclusion. Measurements are taken at 24 hours after chemical dosing in 384-well format.The assay component endpoint CCTE_Harrill_HTTr_Viability_PRF_DMEM_24hr was analyzed with bidirectional fitting relation to DMSO as the negative control and baseline of activity. Using a type of viability reporter to understand changes in cytotoxicity, gain-of-signal activity can be used to evaluate membrane integrity using propidium iodide dye exclusion. To generalize the intended target to other relatable targets, this assay endpoint is annotated to cell cycle, where the subfamily is cytotoxicity.
Chemicals were tested in MCF7 cells in an eight point dilution series with a twenty-four hour exposure duration.
For `CC(C)CCCCCCc1ccc(O)cc1`, the AC50 was 64.3 µM (active).
For `S=C([S-])NCCNC(=S)[S-].[Mn+2]`, the outcome was “inactive”.
For `C[C@]12CC[C@@H]3c4ccc(O)cc4C[C@@H](CCCCCCCCCS(=O)CCCC(F)(F)C(F)(F)F)[C@H]3[C@@H]1CC[C@@H]2O` (stereo not given in full), the outcome was “inactive”.
In the case of `CC(C)(c1ccc(O)cc1)c1ccc(O)cc1`, the outcome was “inactive”.
For `C=CCOC(Cn1ccnc1)c1ccc(Cl)cc1Cl` (stereo not given), the outcome was “inactive”.
In the case of `N[C@@H](Cc1cc(I)c(Oc2ccc(O)c(I)c2)c(I)c1)C(=O)O`, the outcome was “inactive”.
For `Cc1nn(C)c(Oc2ccccc2)c1C=NOCc1ccc(C(=O)OC(C)(C)C)cc1`, the outcome was “inactive”.

System: not listed separately
Assay: CCTE_Harrill_HTTr_Apoptosis_DMEM_6hr: (Pilot) CCTE's 6-hour Apoptosis Assessment for the High-Throughput Transcriptomics (HTTr) Platform, in MCF-7 cells cultured in DMEM + 10% fetal bovine serum, Harrill Lab (AID 2283981)
Excerpt: This is a cell-based assay that evaluates apoptosis using high content imaging to evaluate activation of caspase-3/7 using the CellEvent Caspase 3/7 Green detection reagent in 384-well format.One of seven assay components measured from the CCTE_Harrill_HTTr_Apoptosis assay. This was part of a pilot experiment. This is a cell-based assay that evaluates apoptosis in MCF-7 cells cultured in DMEM + 10% fetal bovine serum. High content imaging is used to evaluate activation of caspase-3/7 using the CellEvent Caspase 3/7 Green detection reagent. Measurements are taken at 6 hours after chemical dosing in 384-well format.The assay component endpoint CCTE_Harrill_HTTr_Apoptosis_DMEM_6hr was analyzed with bidirectional fitting relation to DMSO as the negative control and baseline of activity. Using a type of viability reporter, gain-of-signal activity can be used to evaluate activation of caspase-3/7 using the CellEvent Caspase 3/7 Green detection reagent to understand changes in apoptosis. To generalize the intended target to other relatable targets, this assay endpoint is annotated to cell cycle, where the subfamily is apoptosis.
Chemicals were tested in MCF7 cells in an eight point dilution series with a six hour exposure duration.
With `CC(C)CCCCCCc1ccc(O)cc1` the outcome was “inactive”.
With `S=C([S-])NCCNC(=S)[S-].[Mn+2]` the outcome was “inactive”.
In the case of `C[C@]12CC[C@@H]3c4ccc(O)cc4C[C@@H](CCCCCCCCCS(=O)CCCC(F)(F)C(F)(F)F)[C@H]3[C@@H]1CC[C@@H]2O` (stereo not given in full), the outcome was “inactive”.
In the case of `CC(C)(c1ccc(O)cc1)c1ccc(O)cc1`, the outcome was “inactive”.
For `C=CCOC(Cn1ccnc1)c1ccc(Cl)cc1Cl` (stereo not given), the outcome was “inactive”.
For `N[C@@H](Cc1cc(I)c(Oc2ccc(O)c(I)c2)c(I)c1)C(=O)O`, the outcome was “inactive”.
In the case of `Cc1nn(C)c(Oc2ccccc2)c1C=NOCc1ccc(C(=O)OC(C)(C)C)cc1`, the outcome was “inactive”.
